We go through 1 molecule from PubChem BioAssay AID1159580 (chemical genetic matrix, 2015).

About 2,000 (36%) of roughly 5,500 compounds were called active. Not shown: some 18% with an inconclusive outcome. This is one part of the list. A number with no mark means an inactive call. Rule as the data show it: active = normalized growth mostly below about 0.91 (no sharp cut-off); inconclusive = no clear call, values can overlap the other calls; inactive = mostly above about 0.92.

This experiment in a line: chemical genetic growth profiling, strain panel (AID 1159580).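 Also: tested at 20 µM; growth read once vehicle control cultures reached saturation at 30 °C; 1 = growth at the plate median or of vehicle wells; lower values mean less growth of the strain.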 Conditions: S. cerevisiae deletion strains, growth OD.

Consider `CC(=O)c1c(O)c(C)c(O)c(Cc2c(O)c3c(c(C(=O)/C=C/c4ccccc4)c2O)OC(C)(C)C=C3)c1O`, for which the normalized growth is, setting by setting: (locus YAL013W, strain DEP1, active compounds read low) 0.909; (locus YAL040C, strain CLN3, active compounds read low) 1; (locus YCL061C, strain MRC1 (second series), active compounds read low) 0.917 (active); (locus YDR150W, strain NUM1, active compounds read low) 0.883 (active); (locus YDR363W, strain ESC2, active compounds read low) 0.999; (locus YER002W, strain NOP16, active compounds read low) 1.06. Further, the normalized growth was 0.989 (locus YGR078C, strain PAC10, active compounds read low); 0.876 (locus YGR229C, strain SMI1, active compounds read low); 0.877 (active) (locus YJR075W, strain HOC1, active compounds read low); 0.877 (active) (locus YMR307W, strain GAS1, active compounds read low); 0.857 (locus YNL153C, strain GIM3, active compounds read low); 1.06 (locus YNL175C, strain NOP13, active compounds read low). For the same molecule, the normalized growth was 1.01 (locus YNL197C, strain WHI3, active compounds read low); 1.01 (locus YNL224C, strain SQS1, active compounds read low); 0.898 (locus YOR083W, strain WHI5 (second series), active compounds read low); 0.881 (active) (locus YPL055C, strain LGE1, active compounds read low); 0.902 (active) (locus YPL241C, strain CIN2, active compounds read low).
